Experimental data from the supplement of paper PMC10849652.
Targets with a hit are over-represented here; the source holds about 8,800 in all. About 0.5% of all pairs of compound and target were hits.

What was measured:
Assay in all cases: log2 fold change, soluble protein after heating vs DMSO (PISA); higher = thermal stabilisation; K562 lysate, 10 uM; active = over 0.2 and 3.5 SD of the protein, either way, in both replicates (recomputed)
[1] = compound: CN1CC[C@H](c2c(O)cc(O)c3c(=O)cc(-c4ccccc4Cl)oc23)[C@H](O)C1 [alvocidib]
Method in brief: (§1)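 Values give the log-two fold change in thermal stability against solvent controls, from duplicates. Crude K562 extract at 1 mg/mL protein, made by dounce homogenisation in PBS pH 7.4 with 1 mM MgCl2, was treated with 10 μM compound for 30 min. After 3 min heating across 48°C-58°C, aliquots were pooled, adjusted to 0.5% NP-40 at 4°C and centrifuged at 21,000xg for 90 min. The supernatant was measured by TMTpro 16plex LC-MS/MS with channel sums equalised.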

[2] = compound: CN1CCc2c(c3ccccc3n2Cc2ccc(C(=O)NO)cc2)C1 [Tubastatin A]
Method in brief: as §1

[3] = compound: CNC(=O)C1=CC=CC=C1NC2=NC(=NC=C2Cl)NC3=C(C=C(C=C3)N4CCOCC4)OC
Method in brief: as §1

[4] = compound: CNC(=O)c1ccc(Nc2ncc(C(F)(F)F)c(NCc3nccnc3N(C)S(C)(=O)=O)n2)cc1 [defactinib]
Method in brief: as §1

[5] = compound: CNc1nc(-c2ccc3c(N)n[nH]c3c2)cc(N2C[C@@H](C(=O)NC3CCCCC3)CC[C@H]2C)n1
Method in brief: as §1

[6] = compound: COC(=O)N[C@@H](C)CNc1nccc(-c2cn(C(C)C)nc2-c2cc(Cl)cc(NS(C)(=O)=O)c2F)n1 [encorafenib]
Method in brief: as §1

[7] = compound: COC(=O)[C@H](CCSC)NC(=O)C1=C(C=C(C=C1)NC[C@H](CS)N)C2=CC=CC=C2
Method in brief: as §1

[8] = compound: COc1cc(Nc2ncc3c(n2)-c2ccc(Cl)cc2C(c2c(F)cccc2OC)=NC3)ccc1C(=O)O [alisertib]
Method in brief: as §1

[9] = compound: COc1cc2nc(-c3cc(F)ccc3O)nc(N[C@@H]3CNC[C@H]3C(C)(C)O)c2cc1OC
Method in brief: as §1

[10] = compound: COc1cc2ncnc(Nc3ccc(F)c(Cl)c3)c2cc1OCCCN1CCOCC1 [gefitinib]
Method in brief: as §1

[11] = compound: CS(=O)(=O)CCNCc1ccc(-c2ccc3ncnc(Nc4ccc(OCc5cccc(F)c5)c(Cl)c4)c3c2)o1 [lapatinib]
Method in brief: as §1

[12] = compound: CS(=O)(=O)N1CCN(Cc2cc3nc(-c4cccc5[nH]ncc45)nc(N4CCOCC4)c3s2)CC1 [pictilisib]
Method in brief: as §1

[13] = compound: C[C@@H](Oc1cc(-c2cnn(C3CCNCC3)c2)cnc1N)c1c(Cl)ccc(F)c1Cl [crizotinib]
Method in brief: as §1

[14] = compound: C[C@H](C1=CC=C(C=C1)C(=O)NC2=C3C=CNC3=NC=C2)N
Method in brief: as §1

[15] = compound: C[C@H](Nc1ncnc2nc[nH]c12)c1cc2cccc(Cl)c2c(=O)n1-c1ccccc1 [duvelisib]
Method in brief: as §1

[16] = compound: Cc1cc(Nc2cc(CN3CCOCC3)c3nc(C)c(Cc4ccc(Cl)cc4F)n3n2)n[nH]1 [gandotinib]
Method in brief: as §1

[17] = compound: Cc1cc(Nc2cc(N3CCN(C)CC3)nc(Sc3ccc(NC(=O)C4CC4)cc3)n2)n[nH]1 [tozasertib]
Method in brief: as §1

[18] = compound: Cc1ccc(-n2nc(C(C)(C)C)cc2NC(=O)Nc2ccc(OCCN3CCOCC3)c3ccccc23)cc1 [doramapimod]
Method in brief: as §1

[19] = compound: Cc1ccc(NC(=O)c2ccc(CN3CC[C@H](N(C)C)C3)c(C(F)(F)F)c2)cc1Nc1nccc(-c2cncnc2)n1 [bafetinib]
Method in brief: as §1

[20] = compound: Cc1cccc(CC(=O)N2CCc3c2ccc(-c2cn(C)c4ncnc(N)c24)c3F)n1
Method in brief: as §1

Measured: log2 fold change

MAP7D3 (UniProt Q8IWC1)
inactive: [1] -0.063 | [2] 0.015 | [3] 0.037 | [5] -0.011 | [6] 0.223 | [7] 0.013 | [8] 0.01 | [9] -0.02 | [10] 0.017 | [11] 0.033 | [12] 0.01 | [13] -0.006 | [14] -0.055 | [15] -0.068 | [16] 0.021 | [17] 0.066 | [18] 0.065 | [19] -0.128 | [20] 0.06
active: [4] -0.379

LIG3 (UniProt P49916)
Sequence of UniProt P49916 (P49916 whole entry, looked up): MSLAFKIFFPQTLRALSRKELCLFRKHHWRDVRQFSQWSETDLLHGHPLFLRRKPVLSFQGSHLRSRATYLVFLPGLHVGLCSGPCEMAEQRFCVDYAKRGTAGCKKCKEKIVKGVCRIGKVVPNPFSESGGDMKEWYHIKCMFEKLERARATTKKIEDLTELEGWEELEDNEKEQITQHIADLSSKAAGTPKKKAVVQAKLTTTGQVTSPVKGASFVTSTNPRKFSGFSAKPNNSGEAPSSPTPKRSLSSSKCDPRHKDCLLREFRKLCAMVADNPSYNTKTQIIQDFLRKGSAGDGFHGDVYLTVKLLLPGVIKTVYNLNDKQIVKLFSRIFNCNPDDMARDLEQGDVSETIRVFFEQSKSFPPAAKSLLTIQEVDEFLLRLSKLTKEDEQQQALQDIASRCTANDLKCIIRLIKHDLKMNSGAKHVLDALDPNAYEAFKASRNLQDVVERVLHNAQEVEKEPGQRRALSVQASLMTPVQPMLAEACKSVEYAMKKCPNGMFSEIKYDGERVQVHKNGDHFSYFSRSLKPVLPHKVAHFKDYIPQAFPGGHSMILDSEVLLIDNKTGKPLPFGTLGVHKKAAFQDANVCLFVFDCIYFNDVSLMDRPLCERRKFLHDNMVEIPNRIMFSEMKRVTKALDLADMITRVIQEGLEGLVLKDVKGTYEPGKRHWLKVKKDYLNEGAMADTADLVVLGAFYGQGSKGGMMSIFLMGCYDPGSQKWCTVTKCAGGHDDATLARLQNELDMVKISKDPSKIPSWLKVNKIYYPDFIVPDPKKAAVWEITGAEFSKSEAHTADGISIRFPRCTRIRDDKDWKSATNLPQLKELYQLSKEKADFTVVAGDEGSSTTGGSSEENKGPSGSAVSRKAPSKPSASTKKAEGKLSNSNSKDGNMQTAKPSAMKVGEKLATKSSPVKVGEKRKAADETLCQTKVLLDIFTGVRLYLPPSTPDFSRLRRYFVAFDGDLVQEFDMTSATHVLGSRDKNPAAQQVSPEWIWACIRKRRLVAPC
inactive: [1] -0.017 | [2] -0.142 | [3] 0.007 | [4] 0.006 | [5] -0.002 | [6] 0.023 | [7] 0.121 | [8] -0.009 | [9] -0.008 | [10] -0.015 | [11] -0.007 | [12] 0.006 | [13] -0.044 | [14] -0.008 | [15] 0.01 | [16] -0.05 | [17] -0.004 | [18] 0.016 | [19] -0.046 | [20] 0.016

METTL7A (UniProt Q9H8H3)
Sequence of UniProt Q9H8H3 (Q9H8H3 whole entry, looked up): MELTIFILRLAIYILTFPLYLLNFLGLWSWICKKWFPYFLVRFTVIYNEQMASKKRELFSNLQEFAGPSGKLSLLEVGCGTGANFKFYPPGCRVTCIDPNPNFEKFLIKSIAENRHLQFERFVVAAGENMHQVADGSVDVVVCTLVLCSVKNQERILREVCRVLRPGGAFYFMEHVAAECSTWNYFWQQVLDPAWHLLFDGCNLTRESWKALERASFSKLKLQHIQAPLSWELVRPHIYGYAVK
inactive: [1] -0.079 | [2] 0.014 | [3] 0.003 | [4] 0.011 | [5] 0.041 | [6] -0.041 | [7] 0.151 | [8] -0.036 | [9] -0.01 | [10] -0.046 | [11] 0.023 | [12] 0.019 | [13] 0.177 | [14] -0.019 | [15] 0.021 | [16] 0.226 | [17] -0.081 | [18] 0.071 | [19] 0.048 | [20] 0.019

MIF4GD isoform 3 (UniProt A9UHW6)
inactive: [1] 0.021 | [2] 0.014 | [3] 0.002 | [4] -0.01 | [5] -0.066 | [6] -0.012 | [7] 0.01 | [8] -0.037 | [9] 0.007 | [10] 0.049 | [11] -0.008 | [12] -0.054 | [13] 0.012 | [14] 0.023 | [15] 0.041 | [16] 0.021 | [17] 0.005 | [18] 0.025 | [19] -0.03 | [20] 0.013

MED16 (UniProt Q9Y2X0)
Sequence of UniProt Q9Y2X0 (Q9Y2X0 whole entry, looked up): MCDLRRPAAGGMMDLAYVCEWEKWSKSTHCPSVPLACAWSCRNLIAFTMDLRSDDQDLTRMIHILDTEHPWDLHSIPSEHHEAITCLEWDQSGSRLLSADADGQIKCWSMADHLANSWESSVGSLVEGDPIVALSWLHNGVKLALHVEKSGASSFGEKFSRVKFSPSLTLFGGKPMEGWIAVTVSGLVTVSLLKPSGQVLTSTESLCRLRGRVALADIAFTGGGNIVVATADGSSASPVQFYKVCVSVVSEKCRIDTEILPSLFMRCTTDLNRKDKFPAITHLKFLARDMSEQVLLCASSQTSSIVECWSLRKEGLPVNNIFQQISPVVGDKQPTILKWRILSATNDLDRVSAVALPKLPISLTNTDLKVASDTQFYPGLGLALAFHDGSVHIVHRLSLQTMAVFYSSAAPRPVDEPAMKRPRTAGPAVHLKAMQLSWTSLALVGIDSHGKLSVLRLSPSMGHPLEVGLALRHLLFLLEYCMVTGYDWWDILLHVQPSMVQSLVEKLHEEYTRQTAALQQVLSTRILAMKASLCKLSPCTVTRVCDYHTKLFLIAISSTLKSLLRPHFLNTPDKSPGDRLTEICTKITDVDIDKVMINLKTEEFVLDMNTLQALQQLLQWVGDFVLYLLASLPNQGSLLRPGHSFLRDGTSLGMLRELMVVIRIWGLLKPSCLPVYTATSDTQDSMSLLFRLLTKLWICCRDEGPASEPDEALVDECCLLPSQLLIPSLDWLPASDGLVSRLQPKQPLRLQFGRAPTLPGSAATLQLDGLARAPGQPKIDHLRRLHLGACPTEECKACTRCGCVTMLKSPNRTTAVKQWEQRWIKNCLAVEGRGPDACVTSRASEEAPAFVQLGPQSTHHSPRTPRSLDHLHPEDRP
inactive: [1] 0.01 | [2] -0.093 | [3] 0.02 | [4] -0.014 | [5] 0.004 | [6] -0.011 | [7] 0.038 | [8] -0.015 | [9] -0.004 | [10] 0.019 | [11] -0.014 | [12] -0.154 | [13] 0.03 | [14] 0.167 | [15] -0.027 | [17] 0.012 | [18] 0.021 | [19] 0.051 | [20] -0.065
active: [16] -0.261

LUC7L (UniProt Q9NQ29)
inactive: [2] 0.015 | [3] -0.117 | [4] -0.075 | [5] 0.002 | [6] 0.065 | [7] -0.039 | [8] 0.033 | [9] 0.01 | [10] 0.037 | [11] -0.022 | [12] -0.009 | [13] 0.097 | [14] -0.097 | [15] 0.006 | [17] 0.012 | [18] -0.028 | [19] -0.022 | [20] 0.023
active: [1] -0.259 | [16] -0.32

MOSPD2 (UniProt Q8NHP6)
inactive: [1] -0.028 | [2] -0.034 | [3] -0.03 | [4] 0.11 | [5] -0.015 | [6] 0.053 | [7] -0.026 | [8] 0.125 | [9] -0.027 | [10] -0.039 | [11] 0.01 | [12] -0.036 | [13] -0.041 | [14] -0.076 | [15] -0.02 | [16] 0.003 | [17] 0.021 | [18] 0.022 | [19] -0.009 | [20] 0.1

LLGL1 (UniProt Q15334)
inactive: [1] 0.026 | [2] -0.105 | [3] 0.032 | [4] -0.013 | [5] -0.034 | [6] 0.052 | [7] 0.108 | [8] -0.032 | [9] 0.121 | [10] -0.065 | [11] -0.005 | [12] -0.058 | [13] -0.025 | [15] 0.096 | [16] -0.011 | [17] 0.054 | [18] 0.006 | [19] -0.104 | [20] -0.019
active: [14] 0.263

MAD2L1BP isoform 3 (UniProt Q15013)
inactive: [1] 0.047 | [2] -0.135 | [3] 0.088 | [4] 0.068 | [5] -0.012 | [6] 0.138 | [7] 0.234 | [8] 0.052 | [9] -0.009 | [10] -0.054 | [11] 0.017 | [12] -0.155 | [13] -0.094 | [14] 0.022 | [15] 0.048 | [16] -0.009 | [17] -0.071 | [18] 0.12 | [19] -0.041 | [20] 0.008

KIF14 (UniProt Q15058)
Sequence of UniProt Q15058 (Q15058 whole entry, looked up): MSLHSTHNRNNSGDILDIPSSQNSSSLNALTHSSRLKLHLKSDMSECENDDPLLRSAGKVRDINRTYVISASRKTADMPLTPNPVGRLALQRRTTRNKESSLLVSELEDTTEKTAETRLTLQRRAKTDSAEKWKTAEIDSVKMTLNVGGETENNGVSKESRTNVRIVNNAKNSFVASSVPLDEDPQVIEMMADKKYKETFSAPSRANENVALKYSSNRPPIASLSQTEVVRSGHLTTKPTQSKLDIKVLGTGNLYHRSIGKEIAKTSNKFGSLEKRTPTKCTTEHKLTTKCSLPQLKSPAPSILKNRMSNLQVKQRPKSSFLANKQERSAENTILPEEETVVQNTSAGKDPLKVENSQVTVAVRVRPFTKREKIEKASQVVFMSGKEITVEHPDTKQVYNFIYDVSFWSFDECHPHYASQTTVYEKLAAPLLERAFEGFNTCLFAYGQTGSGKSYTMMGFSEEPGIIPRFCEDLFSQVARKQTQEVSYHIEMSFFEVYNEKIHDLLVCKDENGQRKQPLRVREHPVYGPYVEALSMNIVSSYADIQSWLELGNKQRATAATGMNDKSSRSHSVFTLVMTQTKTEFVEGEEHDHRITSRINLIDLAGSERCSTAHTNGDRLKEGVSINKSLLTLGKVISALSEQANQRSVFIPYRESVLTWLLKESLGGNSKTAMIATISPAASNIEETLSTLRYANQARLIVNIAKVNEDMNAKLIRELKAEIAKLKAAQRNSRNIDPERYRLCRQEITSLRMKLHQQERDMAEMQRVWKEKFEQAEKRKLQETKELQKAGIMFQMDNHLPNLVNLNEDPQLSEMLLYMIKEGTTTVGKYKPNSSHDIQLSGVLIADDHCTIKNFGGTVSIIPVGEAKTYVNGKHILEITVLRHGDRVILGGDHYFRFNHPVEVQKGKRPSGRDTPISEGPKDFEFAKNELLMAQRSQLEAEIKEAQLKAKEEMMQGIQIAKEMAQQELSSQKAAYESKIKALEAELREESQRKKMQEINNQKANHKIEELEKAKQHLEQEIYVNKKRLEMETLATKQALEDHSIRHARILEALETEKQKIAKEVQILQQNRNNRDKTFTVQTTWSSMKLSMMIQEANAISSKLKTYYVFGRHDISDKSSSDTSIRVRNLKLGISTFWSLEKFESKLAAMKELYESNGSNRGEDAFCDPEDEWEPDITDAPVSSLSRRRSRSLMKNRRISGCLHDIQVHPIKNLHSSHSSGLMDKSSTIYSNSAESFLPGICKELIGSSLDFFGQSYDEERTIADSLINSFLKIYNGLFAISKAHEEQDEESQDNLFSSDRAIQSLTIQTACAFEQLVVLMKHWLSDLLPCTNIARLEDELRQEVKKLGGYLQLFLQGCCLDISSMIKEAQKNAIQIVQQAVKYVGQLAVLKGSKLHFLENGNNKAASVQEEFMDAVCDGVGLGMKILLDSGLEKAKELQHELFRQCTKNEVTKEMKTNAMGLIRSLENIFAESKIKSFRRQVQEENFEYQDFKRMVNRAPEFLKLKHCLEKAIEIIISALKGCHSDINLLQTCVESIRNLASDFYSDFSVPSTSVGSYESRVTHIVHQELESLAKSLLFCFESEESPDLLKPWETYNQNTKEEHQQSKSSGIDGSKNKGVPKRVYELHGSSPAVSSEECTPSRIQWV
inactive: [1] -0.031 | [2] -0.217 | [3] 0.032 | [4] 0.043 | [5] 0.011 | [6] 0.038 | [7] 0.045 | [8] -0.028 | [9] 0.013 | [10] 0.001 | [11] 0.016 | [12] -0.277 | [13] -0.053 | [14] -0.082 | [15] 0.025 | [16] -0.011 | [17] 0.002 | [18] 0.046 | [19] -0.087 | [20] 0.042

MITD1 (UniProt Q8WV92)
inactive: [1] 0.021 | [2] 0.046 | [3] 0.044 | [4] -0.038 | [5] -0.026 | [6] -0.04 | [7] 0.143 | [8] 0.041 | [9] 0.018 | [10] 0.022 | [11] 0.003 | [12] -0.032 | [13] 0.046 | [14] 0.086 | [15] 0.055 | [16] 0.025 | [17] -0.015 | [18] -0.049 | [19] -0.118 | [20] -0.085

LARS (UniProt Q9P2J5)
Sequence of UniProt Q9P2J5 (Q9P2J5 whole entry, looked up): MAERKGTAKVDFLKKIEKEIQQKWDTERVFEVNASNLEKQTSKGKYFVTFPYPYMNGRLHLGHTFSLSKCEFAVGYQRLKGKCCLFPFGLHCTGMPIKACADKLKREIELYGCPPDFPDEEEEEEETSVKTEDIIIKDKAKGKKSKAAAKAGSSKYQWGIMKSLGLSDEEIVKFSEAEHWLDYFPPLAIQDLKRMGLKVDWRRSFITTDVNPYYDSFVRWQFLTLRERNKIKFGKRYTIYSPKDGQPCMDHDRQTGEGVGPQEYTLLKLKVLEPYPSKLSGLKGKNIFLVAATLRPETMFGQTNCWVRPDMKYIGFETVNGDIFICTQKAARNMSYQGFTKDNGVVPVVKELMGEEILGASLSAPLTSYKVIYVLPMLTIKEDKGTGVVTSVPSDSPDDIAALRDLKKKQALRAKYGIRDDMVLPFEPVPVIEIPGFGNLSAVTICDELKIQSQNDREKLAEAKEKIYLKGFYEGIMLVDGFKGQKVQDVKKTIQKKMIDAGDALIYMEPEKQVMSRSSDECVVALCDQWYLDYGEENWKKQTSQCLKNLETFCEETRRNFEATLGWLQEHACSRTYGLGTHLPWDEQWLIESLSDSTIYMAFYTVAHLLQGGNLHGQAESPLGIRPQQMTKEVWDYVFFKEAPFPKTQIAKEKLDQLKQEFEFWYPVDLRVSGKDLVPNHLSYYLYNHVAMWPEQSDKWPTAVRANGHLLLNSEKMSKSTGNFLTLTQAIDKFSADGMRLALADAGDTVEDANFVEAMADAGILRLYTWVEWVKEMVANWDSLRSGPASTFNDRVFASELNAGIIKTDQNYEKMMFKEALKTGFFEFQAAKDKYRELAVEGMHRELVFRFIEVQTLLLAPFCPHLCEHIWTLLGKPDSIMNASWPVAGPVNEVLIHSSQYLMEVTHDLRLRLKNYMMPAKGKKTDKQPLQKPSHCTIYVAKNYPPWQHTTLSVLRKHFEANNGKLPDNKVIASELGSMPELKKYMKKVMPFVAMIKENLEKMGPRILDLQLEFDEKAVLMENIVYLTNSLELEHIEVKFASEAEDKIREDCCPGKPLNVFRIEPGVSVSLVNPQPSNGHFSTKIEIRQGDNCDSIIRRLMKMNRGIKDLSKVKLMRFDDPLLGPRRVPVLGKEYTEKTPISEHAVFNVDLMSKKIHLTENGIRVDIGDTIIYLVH
inactive: [1] 0.051 | [2] -0.153 | [3] 0.006 | [4] 0.023 | [5] -0.054 | [6] 0.001 | [7] 0.097 | [8] 0.01 | [9] -0.013 | [10] -0.007 | [11] -0.004 | [12] -0.015 | [13] -0.043 | [14] 0.047 | [15] -0.013 | [16] -0.081 | [17] 0.012 | [18] -0.009 | [19] -0.048 | [20] -0.005

MCU (UniProt Q8NE86)
active: [16] -0.311
inactive: [1] 0.011 | [2] 0.045 | [3] 0.026 | [4] 0.037 | [5] -0.067 | [6] 0.016 | [7] -0.035 | [8] 0.01 | [9] -0.063 | [10] -0.091 | [11] -0.145 | [12] -0.041 | [13] -0.125 | [14] -0.03 | [15] 0.037 | [17] -0.02 | [18] 0.085 | [19] -0.108 | [20] 0.032

L3HYPDH (UniProt Q96EM0)
inactive: [1] 0.023 | [2] -0.052 | [3] 0.005 | [4] -0.012 | [5] 0.022 | [6] -0.017 | [7] 0.039 | [8] -0.019 | [9] -0.005 | [10] -0.013 | [11] -0.019 | [12] -0.032 | [13] -0.028 | [14] -0.045 | [15] -0.014 | [16] 0.018 | [17] -0.002 | [18] 0.036 | [19] -0.018 | [20] -0.048

MBOAT2 (UniProt Q6ZWT7)
active: [16] 0.319
inactive: [1] -0.024 | [2] 0 | [3] 0.079 | [4] 0.002 | [5] -0.025 | [6] 0.156 | [7] -0.073 | [8] -0.003 | [9] 0.034 | [10] 0.064 | [11] -0.067 | [12] 0.061 | [13] -0.005 | [14] -0.175 | [15] 0.009 | [17] 0.106 | [18] -0.12 | [19] -0.049 | [20] 0.281

LYN (UniProt P07948)
inactive: [1] 0.026 | [2] -0.046 | [3] 0.203 | [4] 0.076 | [5] -0.092 | [6] -0.01 | [7] -0.072 | [8] 0.171 | [9] 0.26 | [10] -0.006 | [11] -0.184 | [12] -0.036 | [13] 0.093 | [14] -0.079 | [15] -0.042 | [16] 0.551 | [17] 0.11 | [18] 0.026 | [20] -0.005
active: [19] 0.763
